The results in this text go back to PubChem BioAssay.

Calls of active or inactive are those of the source. Unless noted, no rule for the calls is given here.

The test system of assay [1] is Wnt5a (protein binding on small-molecule microarray). Nature of the assay: small molecules binding Wnt5a protein – biophysical, small-molecule microarray, 635/667 nm fluorescence, primary screen (AID 1142).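 Also: fluorescence read at 667 nm with signal to noise per printed feature.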 The settings on record: 635 nm fluorescence, higher = more signal.
The nature of assay [2]: ATP-based viability of Huh7 replicon cells – cell-based, CellTiter-Glo luminescence, basal, 48 h, cytotoxicity control for HCV replication inhibitor project, primary screen (AID 1143).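 Also: Huh7 hepatoma cells carrying a hepatitis C replication reporter with no stimulus; test concentration not given here.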 The conditions noted are these: higher = more signal, called active from +8 up or from −8 down. In general terms: A replicon is a self-replicating genome or part of one, used to study replication in cells.

A short description of assay [3]: Pseudomonas biofilm growth suppression – PAO1 strain, BacTiter-Glo luminescence, LB-PBS, primary screen (AID 1144). The conditions noted are these: P. aeruginosa PAO1 biofilm, 12 h, higher = more signal.
Assay [4] can be described thus: basal CRE-LacZ reporter activity in PC12 – cell-based, unstimulated, primary screen (AID 1145). The conditions noted are these: no forskolin, luminescence, 4.5 h, higher = more signal, called active from +8 up or from −8 down.
Assay [5] is described as follows: forskolin-driven CRE-LacZ activity in PC12 – cell-based, CRE-LacZ reporter, forskolin-stimulated, primary screen (AID 1146).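 Also: PC12 cells with 6xCRE LacZ reporter stimulated by forskolin 10 µM; beta-galactosidase reporter signal reflecting CREB driven transcription.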 The settings on record: luminescence, 4.5 h, higher = more signal, called active from +8 up or from −8 down.
Assay [6] deals with Streptavidin (Streptomyces avidinii) (UniProt P22629). Nature of the assay: compounds binding control protein streptavidin – biophysical, small-molecule microarray, 635/667 nm fluorescence, artefact control for SMM compound annotation, primary screen (AID 1147).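 Also: signal reflects streptavidin binding to arrayed compounds as a control protein.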 The settings on record: higher = more signal.
Assay [7] in a line: probe aInhba binding on compound microarray – biochemical, small-molecule microarray, 635/667 nm fluorescence, primary screen (AID 1148).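 Also: score merges 667nm spot fluorescence with signal-to-noise for antibody binding to printed compounds.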 The conditions noted are these: higher = more signal.
The target of assay [8] is Torsin-1A (Homo sapiens) (UniProt O14656). Kind of assay: TOR1A wild-type binding on microarray – cell lysate, small-molecule microarray, lysate, 635/667 nm, primary screen (AID 1149). The conditions noted are these: COS7 hTOR1A-WT lysate, 635 nm fluorescence, higher = more signal.
Assay [9] shares this target. Nature of the assay: torsin A mutant lysate binding on microarrays – cell lysate, small-molecule microarray, COS7 lysate, 635/667 nm fluorescence, primary screen (AID 1150).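 Also: score pools 667 nm emission and signal to noise measuring lysate protein binding.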 The conditions noted are these: COS7 hTOR1A mutant lysate, 635 nm fluorescence, higher = more signal.
For assay [10], the system named is Sonic hedgehog protein (Shh). Nature of the assay: Sonic hedgehog microarray binding compounds – biochemical, small-molecule microarray, 635/667 nm fluorescence, primary screen (AID 1151).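 Also: Shh protein binding to compounds spotted on small-molecule microarray slides; score combines spot fluorescence intensity with signal-to-noise across triplicate slides.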 The settings on record: 635 nm fluorescence, higher = more signal.
Assay [11] is described as follows: optical density shifts of acrAB sulA E. coli – strain DRC41, OD650, 48 h, E. coli filamentation inducer project, primary screen (AID 1152).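 Also: E. coli MC1000 strain DRC41 lacking acrAB efflux pump and sulA.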 The conditions noted are these: higher = more signal, called active from +8 up or from −8 down.
Assay [12] is described as follows: probe aLefty1 binding on compound microarray – biochemical, small-molecule microarray, 635/667 nm fluorescence, primary screen (AID 1153).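 Also: score merges spot fluorescence with signal-to-noise ratio from the scanned slide images.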 The conditions noted are these: higher = more signal.
A short description of assay [13]: plasmodial surface anion channel blockers, osmotic lysis – cell-based, P. falciparum Indochina, OD700, 1 h, primary screen (AID 1154). The settings on record: P. falciparum Indochina infected RBC osmotic lysis, higher = more signal, called active from +8 up or from −8 down.
Assay [14] can be described thus: plasmodial surface anion channel blockers, osmotic lysis – cell-based, P. falciparum Indochina, OD700, 2 h, primary screen (AID 1155).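 Also: lysis reports solute entry through the parasite surface anion channel PSAC.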 The settings on record: P. falciparum Indochina infected erythrocytes, higher = more signal, called active from +8 up or from −8 down.
Assay [15] can be described thus: changes in parasitized red cell lysis, either direction – P. falciparum Indochina, OD700, 3 h, PSAC antagonist project, primary screen (AID 1156). The settings on record: P. falciparum-infected erythrocytes, osmotic lysis, higher = more signal, called active from +8 up or from −8 down.
A short description of assay [16]: plasmodial surface anion channel blockers, osmotic lysis – cell-based, P. falciparum Indochina, OD700, 18 h, primary screen (AID 1157). The settings on record: P. falciparum Indochina infected erythrocytes, osmotic lysis OD700, 18 h; higher = more signal, called active from +8 up or from −8 down.
Assay [17] can be described thus: S6 kinase pathway phospho-S6 level changes – cell-based, A549, cytoblot, luminescence, serum-stimulated, primary screen (AID 1158).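 Also: serum-stimulated A549 lung adenocarcinoma cells; signal is phosphorylated S6 detected by cytoblot immunostaining with HRP secondary.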 The conditions noted are these: 5 h, higher = more signal.
For assay [18], the target named is NADPH oxidase 2 (Homo sapiens) (UniProt P04839). Kind of assay: compounds shifting NOX2 Amplex Red fluorescence – cell-based, HEK293-NOX2, PMA-stimulated, NOX inhibitor project, primary screen (AID 1159). Also: test concentration not given here. The conditions noted are these: 45 min, higher = more signal, called active from +8 up or from −8 down.
For assay [19], the target named is NADPH oxidase 4 (Homo sapiens) (UniProt Q9NPH5). Kind of assay: compounds shifting NOX4 Amplex Red fluorescence – cell-based, HEK293-NOX4, tetracycline-induced, NOX inhibitor project, primary screen (AID 1160). The conditions noted are these: HEK293-NOX4, Amplex Red H2O2 fluorescence, 45 min; higher = more signal, called active from +8 up or from −8 down.
Assay [20] deals with NADPH oxidase 5 (Homo sapiens) (UniProt Q96PH1). Nature of the assay: compounds shifting NOX5 Amplex Red fluorescence – cell-based, HEK293-NOX5, NOX inhibitor project, primary screen (AID 1161). The conditions noted are these: HEK293-NOX5, ionomycin, 45 min, higher = more signal.
Sequence of NADPH oxidase 5 (Homo sapiens) (Q96PH1 whole entry, looked up): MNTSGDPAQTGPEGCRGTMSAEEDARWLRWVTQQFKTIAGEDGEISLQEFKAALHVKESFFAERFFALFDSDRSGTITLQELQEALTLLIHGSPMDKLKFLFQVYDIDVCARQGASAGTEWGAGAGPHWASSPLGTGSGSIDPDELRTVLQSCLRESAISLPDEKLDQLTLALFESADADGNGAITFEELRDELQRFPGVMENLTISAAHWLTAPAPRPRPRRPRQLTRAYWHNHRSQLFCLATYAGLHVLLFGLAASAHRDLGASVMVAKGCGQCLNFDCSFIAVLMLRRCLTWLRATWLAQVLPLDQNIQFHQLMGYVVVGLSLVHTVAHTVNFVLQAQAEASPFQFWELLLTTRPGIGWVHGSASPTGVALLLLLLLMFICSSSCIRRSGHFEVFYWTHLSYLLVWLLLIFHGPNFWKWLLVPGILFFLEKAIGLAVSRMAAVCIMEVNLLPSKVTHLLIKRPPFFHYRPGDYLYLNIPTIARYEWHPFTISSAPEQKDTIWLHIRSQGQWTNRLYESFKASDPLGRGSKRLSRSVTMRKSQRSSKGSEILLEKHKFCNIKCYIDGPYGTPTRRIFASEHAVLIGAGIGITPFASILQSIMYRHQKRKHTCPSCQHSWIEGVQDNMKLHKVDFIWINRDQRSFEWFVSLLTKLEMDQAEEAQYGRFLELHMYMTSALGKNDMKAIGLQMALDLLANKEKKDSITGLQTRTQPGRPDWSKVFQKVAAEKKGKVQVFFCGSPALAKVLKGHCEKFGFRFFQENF

Sequence of NADPH oxidase 4 (Homo sapiens) (Q9NPH5 whole entry, looked up): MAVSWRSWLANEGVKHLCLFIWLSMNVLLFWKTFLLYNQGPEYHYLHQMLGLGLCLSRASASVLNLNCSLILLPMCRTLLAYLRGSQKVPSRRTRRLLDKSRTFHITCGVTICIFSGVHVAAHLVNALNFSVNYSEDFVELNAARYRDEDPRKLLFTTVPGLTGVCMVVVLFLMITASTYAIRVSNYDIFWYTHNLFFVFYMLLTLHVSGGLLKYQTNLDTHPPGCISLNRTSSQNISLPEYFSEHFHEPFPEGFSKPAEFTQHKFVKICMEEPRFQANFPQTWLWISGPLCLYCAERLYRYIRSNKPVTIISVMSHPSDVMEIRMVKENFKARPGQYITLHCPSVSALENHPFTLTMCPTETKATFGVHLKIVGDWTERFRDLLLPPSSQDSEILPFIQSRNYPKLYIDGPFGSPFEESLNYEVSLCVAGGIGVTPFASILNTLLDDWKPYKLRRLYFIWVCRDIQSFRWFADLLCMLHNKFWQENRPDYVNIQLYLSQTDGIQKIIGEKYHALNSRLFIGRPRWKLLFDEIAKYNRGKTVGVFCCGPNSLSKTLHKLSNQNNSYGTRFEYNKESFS
Sequence of NADPH oxidase 2 (Homo sapiens) (P04839 whole entry, looked up): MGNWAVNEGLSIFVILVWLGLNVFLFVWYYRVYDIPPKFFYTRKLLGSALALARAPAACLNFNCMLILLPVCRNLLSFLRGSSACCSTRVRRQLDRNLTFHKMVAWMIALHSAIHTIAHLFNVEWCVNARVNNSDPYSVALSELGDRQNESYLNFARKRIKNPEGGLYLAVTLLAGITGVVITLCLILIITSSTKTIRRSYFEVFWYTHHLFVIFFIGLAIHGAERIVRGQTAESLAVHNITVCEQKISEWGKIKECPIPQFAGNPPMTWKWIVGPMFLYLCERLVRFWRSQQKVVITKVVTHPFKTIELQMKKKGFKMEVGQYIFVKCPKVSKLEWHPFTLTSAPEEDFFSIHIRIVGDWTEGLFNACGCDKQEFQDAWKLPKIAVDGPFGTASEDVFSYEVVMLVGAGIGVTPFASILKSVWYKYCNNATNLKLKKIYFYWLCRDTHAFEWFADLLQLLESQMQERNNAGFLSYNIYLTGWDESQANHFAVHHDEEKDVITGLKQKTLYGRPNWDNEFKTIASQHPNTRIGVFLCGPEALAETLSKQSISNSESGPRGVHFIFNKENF
Sequence of Torsin-1A (Homo sapiens) (O14656 whole entry, looked up): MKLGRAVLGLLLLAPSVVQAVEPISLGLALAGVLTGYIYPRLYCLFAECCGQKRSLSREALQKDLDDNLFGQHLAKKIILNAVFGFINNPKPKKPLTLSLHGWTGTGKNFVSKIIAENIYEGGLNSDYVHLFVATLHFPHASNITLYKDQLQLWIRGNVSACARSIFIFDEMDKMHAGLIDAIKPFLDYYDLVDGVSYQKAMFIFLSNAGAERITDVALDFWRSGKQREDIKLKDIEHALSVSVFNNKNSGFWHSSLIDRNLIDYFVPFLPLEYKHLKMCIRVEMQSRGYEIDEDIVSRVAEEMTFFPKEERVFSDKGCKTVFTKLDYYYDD
Sequence of Streptavidin (Streptomyces avidinii) (P22629 whole entry, looked up): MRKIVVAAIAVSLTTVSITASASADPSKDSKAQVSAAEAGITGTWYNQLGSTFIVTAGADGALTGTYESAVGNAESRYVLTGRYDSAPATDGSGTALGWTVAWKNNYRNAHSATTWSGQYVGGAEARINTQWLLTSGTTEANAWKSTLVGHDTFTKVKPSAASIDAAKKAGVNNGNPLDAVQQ

Consider `CC(C)C(=C=CC[C@H](O)c1cccc(OCCO)c1)C[C@H](O)c1ccccn1`, for which the composite z-score is -0.103 in assay [1]; -0.502 in assay [6]; -0.0986 in assay [7]; -0.256 with Torsin-1A (Homo sapiens) [8]; 0.0951 with Torsin-1A (Homo sapiens) [9]; 1.45 in assay [10]. The composite z-score in assay [12] was found to be 0.21. Also, the z-score in [2] is -0.667 (inactive); in assay [3] it was -1.06 (inactive); in [4], 2.25 (inactive); in assay [5], 0.42 (inactive); in [11], 1.21 (inactive); in assay [13] it was 7.72 (inactive). Moreover, the z-score in assay [14] was 0.631 (inactive); in assay [15], 1.96 (inactive); in assay [16] it was 0.626 (inactive); in assay [17], 0.468; in assay [18], -1.57 (inactive); in [19], 0.362 (inactive). In addition, the z-score in [20] is -1.13.

As to `CN(C)CCCCNC(=O)[C@H]1C[C@H]2C(=O)N[C@@H](CCCCN(C)C)C(=O)N2[C@H]1c1ccc(O)cc1`, the composite z-score in [1] was 0.215; in assay [6] it was 0.165; in assay [7], -0.206; with Torsin-1A (Homo sapiens) [8], 0.464; with Torsin-1A (Homo sapiens) [9], 0.282; in [10], 1.29. Moreover, in [12], the composite z-score is -0.299. In addition, the z-score in assay [2] is -1.14 (inactive); in [3] it was -0.889 (inactive); in assay [4] it was -1.61 (inactive); in [5], -0.252 (inactive); in assay [11] it was 2.41 (inactive); in [13] it was -0.418 (inactive). In addition, the z-score is -0.546 (inactive) in [14]; 0.589 (inactive) in assay [15]; -1.34 (inactive) in assay [16]; 0.859 in assay [17]; 0.109 (inactive) in assay [18]; 0.504 (inactive) in assay [19]. In addition, the z-score in assay [20] came to 0.875.

Consider `O=C1OCCC/C=C\[C@H]2OC34C=CCN(Cc5ccccc5)C(=O)[C@H]3N(CCO)C(=O)[C@@H]4C12` (stereo not given in full), for which the composite z-score is 0.0691 in [1]; -1.06 in assay [6]; 0.225 in [7]; 1.3 with Torsin-1A (Homo sapiens) [8]; 0.232 in the assay with Torsin-1A (Homo sapiens) [9]; 1.87 in assay [10]. The same compound returned a composite z-score in assay [12] of -0.0536. Besides, the z-score is 0.347 (inactive) in [2]; -1.38 (inactive) in assay [3]; -0.0899 (inactive) in [4]; -0.0501 (inactive) in [5]; 2.28 (inactive) in [11]; 1.65 (inactive) in assay [13]. Also, the z-score in assay [14] is 0.803 (inactive); in assay [15], 1.82 (inactive); in assay [16], 0.671 (inactive); in assay [17], 0.0012; in assay [18] it was 1.7 (inactive); in [19] it was 0.571 (inactive). Further, the z-score in assay [20] came out at 1.68.

Take `[N-]=[N+]=Nc1ccccc1C[C@]1(C(=O)N2CCCCC2)N=C(c2ccc(OCCCO)cc2)O[C@H]1c1ccccc1`: the composite z-score came to 0.982 in assay [1]; 1.15 in assay [6]; 0.696 in [7]; 0.351 with Torsin-1A (Homo sapiens) [8]; 0.402 with Torsin-1A (Homo sapiens) [9]; 1.05 in assay [10]. The composite z-score in assay [12] turned out to be 0.179. For the same compound, the z-score in assay [2] is -4.56 (inactive); in [3], 0.0619 (inactive); in assay [4] it was -0.506 (inactive); in [5], -0.0671 (inactive); in [11], 0.699 (inactive); in assay [13], 18 (active). The z-score was 4.52 (inactive) in [14]; 3.48 (inactive) in [15]; 1.87 (inactive) in [16]; -0.0985 in [17]; -1.76 (inactive) in assay [18]; -0.593 (inactive) in [19]. Further, the z-score in assay [20] was -1.68.

Turning to `COc1cccc(C)c1NC(=O)O[C@H]1[C@H](OC(=O)Nc2ccccc2)[C@@H](OC(=O)Nc2ccccc2)[C@@H](OC)O[C@@H]1CO`, the composite z-score in assay [1] was 0.486; in assay [6] it was 0.163; in [7], 0.0227; with Torsin-1A (Homo sapiens) [8], 2.57; with Torsin-1A (Homo sapiens) [9], 0.958; in assay [10], 0.958. In assay [12], this compound returned a composite z-score of 0.26. Moreover, the z-score in [2] was -4.16 (inactive); in assay [3], -1.16 (inactive); in assay [4] it was 1.61 (inactive); in assay [5], -2.37 (inactive); in assay [11] it was -0.818 (inactive); in assay [13], 3.02 (inactive). Further, the z-score in assay [14] was 0.121 (inactive); in [15], 0.376 (inactive); in assay [16], 0.421 (inactive); in assay [17], 0.249; in assay [18] it was -7.01 (inactive); in assay [19], -1.26 (inactive). The z-score in [20] was -2.29.
